The source made the active and inactive calls. How the source made its calls: active means hit-call score of the fitted dose curve at least 0.9, where 1 is the maximum; inactive means score below 0.9.

This test in a line: CCTE_Harrill_HTTr_Viability_MCF7: CCTE's 6-hour Cell Viability Assessment for the High-Throughput Transcriptomics (HTTr) Platform, in MCF-7 cells cultured in DMEM + 10% fetal bovine serum, Harrill Lab (AID 2284010). An excerpt: This is a cell-based assay that evaluates cell viability using high content imaging to evaluate membrane integrity using propidium iodide dye exclusion in a 384 well format.One of seven assay components measured from the CCTE_Harrill_HTTr_Viability assay. This was part of a full screening experiment. This is a cell-based assay that evaluates cell viability in MCF-7 cells cultured in DMEM + 10% fetal bovine serum. High content imaging is used to evaluate membrane integrity using propidium iodide dye exclusion. Measurements are taken at 6 hours after chemical dosing in 384-well format.The assay component endpoint CCTE_Harrill_HTTr_Viability_MCF7 was analyzed with bidirectional fitting relation to DMSO as the negative control and baseline of activity. Using a type of viability reporter, gain-of-signal activity can be used to evaluate membrane integrity using propidium iodide dye exclusion to understand changes in cytotoxicity. To generalize the intended target to other relatable targets, this assay endpoint is annotated to cell cycle, where the subfamily is cytotoxicity.
Chemicals were tested in MCF7 cells in an eight point dilution series with a six hour exposure duration.
For the compound `O=C(O)c1ccc2c(c1)C(=O)OC2=O`, the outcome was inactive. As to `CCOC(=O)C1=NN(c2ccc(Cl)cc2Cl)C(C)(C(=O)OCC)C1` (stereo not given), the result was inactive.

Consider `CC(=O)OCCc1ccccc1`, for which the outcome was inactive.

With `COc1ccc(C(=O)c2ccccc2)c(O)c1`, the outcome was inactive. With `Oc1ccc(/C=C/c2cc(O)cc(O)c2)cc1`, the outcome was inactive. `CCCCCCCCCCCCC`: the outcome was inactive.

With `CCC(C)C(=O)OC` (stereo not given), the result was inactive. As to `CC(=O)OC1CCCCC1C(C)(C)C` (stereo not given), the result was inactive. As for `c1ccc2c(c1)[nH]c1ccccc12`, the outcome was inactive. As to `CCCc1ccc(O)c(OC)c1`, the outcome was inactive. For the compound `CC(C)OC(=O)c1ccccc1`, the outcome was inactive. The result for `CCCCCCCO` reads “inactive”; that for `CC(=O)c1ccc(S(=O)(=O)NC(=O)NC2CCCCC2)cc1`, “inactive”. With `CC/C=C\CCOC(=O)c1ccccc1O`, the outcome was inactive.

Regarding `O=C(O)C1CCC(C(=O)O)CC1` (stereo not given), the result was inactive. In the case of `CC(=O)CCC1=C(C)CCCC1(C)C`, the outcome was inactive.

With `COC(=O)C=Cc1ccccc1`, the result was inactive.

As for `C=C[C@@]1(C)CC(=O)[C@]2(O)[C@@]3(C)[C@@H](O)CCC(C)(C)[C@@H]3[C@H](O)[C@H](OC(C)=O)[C@@]2(C)O1`, the outcome was inactive. The result for `CCOC(=O)C1=NOC(c2ccccc2)(c2ccccc2)C1` reads “inactive”. `CC(C=O)c1ccccc1` (stereo not given): the result was inactive. The result for `O=C(O)/C=C/c1ccccc1` reads “inactive”. Take `N#Cc1ccc(C(c2ccc(C#N)cc2)n2cncn2)cc1`: the outcome was inactive. Then `C=C1C[C@H]2[C@@H]3C=C(C)C4=CC(=O)CC[C@]4(C)[C@H]3CC[C@]2(C)[C@@]1(OC(C)=O)C(C)=O`, with “inactive”; and `c1ccc2cnccc2c1`, with “inactive”.

For `COc1cc(O)c(C(=O)c2ccccc2)cc1S(=O)(=O)O`, the result was inactive. Then `C=Cc1ccc(OC(C)=O)cc1`, with “inactive”; and `CC(C)=CCl`, with “inactive”. The result for `CC1(C)CC(O)CC(C)(C)N1[O]` reads “inactive”; that for `O=C(Oc1ccccc1)c1ccccc1O`, “inactive”. Turning to `CCCCOCC(C)O` (stereo not given), the outcome was inactive.

For the compound `CC(=O)c1ccccc1O`, the outcome was inactive. As to `CC(C)[N+](C)(CCOC(=O)C1c2ccccc2Oc2ccccc21)C(C)C`, the outcome was inactive. With `CCCCCCCCCCCCCC(=O)OC(C)C`, the outcome was inactive. Then `Cc1ccc(C)c(OCCCC(C)(C)C(=O)O)c1`, with “inactive”; and `CN(C)c1ccc2nc3ccc(=[N+](C)C)cc-3sc2c1`, with “inactive”.

In the case of `CC(C)(O)Cc1ccccc1`, the result was inactive. As for `N#Cc1ccc(C2CCCc3cncn32)cc1` (stereo not given), the outcome was inactive.

`O=C(O)CCC(=O)O`: the result was inactive. For the compound `Fc1ccc(Br)cc1`, the outcome was inactive.

For `Clc1cc(Cl)c(Cl)c(Cl)c1Cl`, the result was inactive.
